# The supplement of paper PMC6411743
# ± gives the standard deviation of the averaged measurements. The full data set covers some 6,200 targets. This sample favours those with the largest changes.
# Compound: Nc1ncnc2c1ncn2[C@@H]1O[C@H](COP(=O)(O)OP(=O)(O)NP(=O)(O)O)[C@@H](O)[C@H]1O [adenylyl imidodiphosphate]
# Experiment: NP40-soluble protein abundance relative to vehicle (solubility fold change) (ratio); higher = more soluble protein in presence of AMP-PNP
# How it was run: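 Values are fold changes against the detergent-processed vehicle, based on vsn-normalised intensities. Jurkat crude lysate was treated at eight concentrations from 0.1 to 10 mM (10 min at room temperature, then 3 min at 37 °C), solubilised with 0.8% NP40 and benzonase, ultracentrifuged and analysed by TMT-labelled LC-MS/MS over three independent experiments.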
# UniProt P43243, sequence (P43243 whole entry, one chain of several): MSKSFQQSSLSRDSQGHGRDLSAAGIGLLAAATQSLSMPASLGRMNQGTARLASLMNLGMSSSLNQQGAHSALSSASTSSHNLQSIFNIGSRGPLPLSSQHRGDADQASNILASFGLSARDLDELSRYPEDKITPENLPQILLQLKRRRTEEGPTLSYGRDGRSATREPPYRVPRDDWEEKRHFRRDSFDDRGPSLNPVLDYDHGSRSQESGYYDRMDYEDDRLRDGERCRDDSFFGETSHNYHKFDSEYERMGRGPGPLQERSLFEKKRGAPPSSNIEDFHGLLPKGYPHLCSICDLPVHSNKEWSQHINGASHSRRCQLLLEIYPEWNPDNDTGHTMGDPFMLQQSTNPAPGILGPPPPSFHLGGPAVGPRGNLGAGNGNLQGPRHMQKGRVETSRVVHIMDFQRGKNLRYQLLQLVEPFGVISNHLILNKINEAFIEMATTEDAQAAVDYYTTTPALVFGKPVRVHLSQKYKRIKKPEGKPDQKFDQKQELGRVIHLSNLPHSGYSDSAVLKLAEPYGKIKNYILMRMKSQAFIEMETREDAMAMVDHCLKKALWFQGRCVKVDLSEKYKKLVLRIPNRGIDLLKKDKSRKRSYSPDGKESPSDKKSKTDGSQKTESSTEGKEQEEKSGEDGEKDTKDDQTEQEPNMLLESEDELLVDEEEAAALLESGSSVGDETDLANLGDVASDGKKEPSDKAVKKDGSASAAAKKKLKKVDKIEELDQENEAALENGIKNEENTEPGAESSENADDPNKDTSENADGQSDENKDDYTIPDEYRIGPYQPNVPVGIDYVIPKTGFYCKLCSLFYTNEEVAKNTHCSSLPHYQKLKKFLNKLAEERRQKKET
# UniProt Q9BY11, sequence (Q9BY11 whole entry, one chain of several): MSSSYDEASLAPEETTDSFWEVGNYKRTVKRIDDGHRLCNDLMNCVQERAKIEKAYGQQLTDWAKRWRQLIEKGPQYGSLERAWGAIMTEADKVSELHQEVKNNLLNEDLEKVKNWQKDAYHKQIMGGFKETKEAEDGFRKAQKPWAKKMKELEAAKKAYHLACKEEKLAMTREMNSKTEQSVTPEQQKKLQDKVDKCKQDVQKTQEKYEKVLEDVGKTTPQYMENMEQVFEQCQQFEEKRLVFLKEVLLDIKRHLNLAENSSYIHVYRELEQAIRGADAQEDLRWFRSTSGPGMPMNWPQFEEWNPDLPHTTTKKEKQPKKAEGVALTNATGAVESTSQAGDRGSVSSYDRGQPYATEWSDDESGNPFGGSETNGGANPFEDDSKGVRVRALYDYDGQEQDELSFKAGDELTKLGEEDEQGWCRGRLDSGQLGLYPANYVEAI
# UniProt O60281, sequence (O60281 whole entry, one chain of several): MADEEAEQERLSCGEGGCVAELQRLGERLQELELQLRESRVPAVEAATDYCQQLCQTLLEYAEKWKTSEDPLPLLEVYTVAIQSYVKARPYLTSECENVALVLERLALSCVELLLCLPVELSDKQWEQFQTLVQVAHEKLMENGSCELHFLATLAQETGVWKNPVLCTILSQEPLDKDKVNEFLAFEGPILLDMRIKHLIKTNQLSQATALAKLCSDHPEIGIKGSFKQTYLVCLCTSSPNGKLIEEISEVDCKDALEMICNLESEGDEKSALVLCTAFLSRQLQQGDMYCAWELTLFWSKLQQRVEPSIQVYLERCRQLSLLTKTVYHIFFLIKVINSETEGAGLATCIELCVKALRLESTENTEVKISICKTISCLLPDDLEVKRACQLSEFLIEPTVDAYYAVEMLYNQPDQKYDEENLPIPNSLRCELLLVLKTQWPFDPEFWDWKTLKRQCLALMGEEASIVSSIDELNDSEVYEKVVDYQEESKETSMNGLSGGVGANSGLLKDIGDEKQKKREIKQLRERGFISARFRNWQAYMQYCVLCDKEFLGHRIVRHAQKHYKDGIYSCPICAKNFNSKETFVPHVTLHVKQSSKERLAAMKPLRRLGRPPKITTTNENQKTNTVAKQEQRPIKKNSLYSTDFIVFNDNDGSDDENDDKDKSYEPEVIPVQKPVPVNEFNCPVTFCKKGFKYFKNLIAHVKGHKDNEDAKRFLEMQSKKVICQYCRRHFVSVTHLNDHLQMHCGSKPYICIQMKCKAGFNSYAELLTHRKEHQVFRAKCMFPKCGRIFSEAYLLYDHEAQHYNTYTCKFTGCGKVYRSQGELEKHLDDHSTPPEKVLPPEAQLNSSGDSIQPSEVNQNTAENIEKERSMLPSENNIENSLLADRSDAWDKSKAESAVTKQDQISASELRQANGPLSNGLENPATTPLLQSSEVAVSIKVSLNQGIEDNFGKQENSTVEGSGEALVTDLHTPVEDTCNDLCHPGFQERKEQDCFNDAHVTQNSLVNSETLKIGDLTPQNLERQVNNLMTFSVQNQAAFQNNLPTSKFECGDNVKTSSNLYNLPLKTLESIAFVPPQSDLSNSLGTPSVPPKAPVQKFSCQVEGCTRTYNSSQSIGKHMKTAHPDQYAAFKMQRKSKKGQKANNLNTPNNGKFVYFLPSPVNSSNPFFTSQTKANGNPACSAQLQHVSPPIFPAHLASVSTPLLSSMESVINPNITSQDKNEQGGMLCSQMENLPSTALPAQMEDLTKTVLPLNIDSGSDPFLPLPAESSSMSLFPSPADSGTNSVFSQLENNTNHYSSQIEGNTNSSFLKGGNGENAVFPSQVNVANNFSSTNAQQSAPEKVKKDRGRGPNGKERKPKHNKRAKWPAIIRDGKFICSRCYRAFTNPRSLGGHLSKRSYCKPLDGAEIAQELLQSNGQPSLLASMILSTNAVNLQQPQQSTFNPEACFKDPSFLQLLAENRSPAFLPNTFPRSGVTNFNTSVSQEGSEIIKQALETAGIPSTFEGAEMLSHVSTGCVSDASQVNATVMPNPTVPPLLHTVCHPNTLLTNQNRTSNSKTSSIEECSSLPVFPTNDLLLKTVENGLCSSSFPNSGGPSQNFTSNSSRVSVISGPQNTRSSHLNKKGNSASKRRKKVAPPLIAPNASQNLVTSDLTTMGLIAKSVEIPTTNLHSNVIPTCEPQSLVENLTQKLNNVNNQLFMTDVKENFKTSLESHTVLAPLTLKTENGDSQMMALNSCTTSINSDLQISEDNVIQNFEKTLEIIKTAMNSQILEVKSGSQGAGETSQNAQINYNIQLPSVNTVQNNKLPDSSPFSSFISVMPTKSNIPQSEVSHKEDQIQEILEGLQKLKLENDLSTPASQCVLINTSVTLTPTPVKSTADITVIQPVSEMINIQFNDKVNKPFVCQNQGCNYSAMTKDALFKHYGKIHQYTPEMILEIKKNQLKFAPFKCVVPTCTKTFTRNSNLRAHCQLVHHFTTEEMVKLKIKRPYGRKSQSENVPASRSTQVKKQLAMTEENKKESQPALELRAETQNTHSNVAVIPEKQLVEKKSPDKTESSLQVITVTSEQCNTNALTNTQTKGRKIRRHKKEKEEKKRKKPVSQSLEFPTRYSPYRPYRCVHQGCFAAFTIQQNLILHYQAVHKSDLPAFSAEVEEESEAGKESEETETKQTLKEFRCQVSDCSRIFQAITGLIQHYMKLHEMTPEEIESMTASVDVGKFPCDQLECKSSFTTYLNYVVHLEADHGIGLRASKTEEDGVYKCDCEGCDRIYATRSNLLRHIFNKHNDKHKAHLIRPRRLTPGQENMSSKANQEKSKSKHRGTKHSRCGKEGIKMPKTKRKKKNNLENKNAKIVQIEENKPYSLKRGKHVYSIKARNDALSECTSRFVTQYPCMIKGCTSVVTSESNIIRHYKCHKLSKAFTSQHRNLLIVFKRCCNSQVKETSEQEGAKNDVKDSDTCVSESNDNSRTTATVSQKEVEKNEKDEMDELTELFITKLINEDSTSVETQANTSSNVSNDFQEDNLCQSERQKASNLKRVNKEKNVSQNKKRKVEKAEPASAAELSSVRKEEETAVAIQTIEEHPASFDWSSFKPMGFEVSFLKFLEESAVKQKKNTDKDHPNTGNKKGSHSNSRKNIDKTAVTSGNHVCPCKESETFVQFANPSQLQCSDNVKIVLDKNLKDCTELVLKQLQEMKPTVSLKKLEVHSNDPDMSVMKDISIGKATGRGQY
# UniProt Q8TBC5, sequence (Q8TBC5 whole entry, one chain of several): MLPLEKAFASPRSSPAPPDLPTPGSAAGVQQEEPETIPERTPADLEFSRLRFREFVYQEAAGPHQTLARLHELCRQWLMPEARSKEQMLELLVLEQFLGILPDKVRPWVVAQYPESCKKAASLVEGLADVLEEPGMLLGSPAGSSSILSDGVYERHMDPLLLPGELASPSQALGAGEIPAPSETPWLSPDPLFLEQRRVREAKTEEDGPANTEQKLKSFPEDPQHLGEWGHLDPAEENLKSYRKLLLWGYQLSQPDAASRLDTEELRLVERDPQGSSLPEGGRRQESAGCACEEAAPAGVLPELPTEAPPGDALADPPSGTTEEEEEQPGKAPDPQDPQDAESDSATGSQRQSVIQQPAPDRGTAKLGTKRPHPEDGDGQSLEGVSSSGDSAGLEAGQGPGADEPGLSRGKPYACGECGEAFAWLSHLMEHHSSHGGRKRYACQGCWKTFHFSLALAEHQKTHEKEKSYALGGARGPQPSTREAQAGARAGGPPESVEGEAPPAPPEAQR
# UniProt P34949, sequence (P34949 whole entry, one chain of several): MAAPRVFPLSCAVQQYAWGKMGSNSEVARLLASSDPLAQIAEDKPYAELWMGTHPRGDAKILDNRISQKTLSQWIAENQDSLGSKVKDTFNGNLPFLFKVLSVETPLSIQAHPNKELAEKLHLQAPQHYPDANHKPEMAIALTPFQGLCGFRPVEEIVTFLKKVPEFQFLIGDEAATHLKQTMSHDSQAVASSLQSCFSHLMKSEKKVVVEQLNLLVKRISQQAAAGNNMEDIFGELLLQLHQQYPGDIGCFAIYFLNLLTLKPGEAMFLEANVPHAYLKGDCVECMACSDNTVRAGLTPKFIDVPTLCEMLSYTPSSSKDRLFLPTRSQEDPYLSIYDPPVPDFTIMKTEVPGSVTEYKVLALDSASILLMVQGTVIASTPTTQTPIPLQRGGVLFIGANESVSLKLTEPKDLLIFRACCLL
# UniProt O96015, sequence (O96015 whole entry, one chain of several): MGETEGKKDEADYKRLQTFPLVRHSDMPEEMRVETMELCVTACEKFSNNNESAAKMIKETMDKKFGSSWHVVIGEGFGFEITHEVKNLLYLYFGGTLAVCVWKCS
Target,NP40-soluble protein abundance (concentration: 1mM),NP40-soluble protein abundance (concentration: 2mM),NP40-soluble protein abundance (concentration: 4mM),NP40-soluble protein abundance (concentration: 6mM),NP40-soluble protein abundance (concentration: 8mM),NP40-soluble protein abundance (concentration: 10mM)
J3KPH8|Q8WUI4|Q8WUI4-3|Q8WUI4-4|Q8WUI4-5|Q8WUI4-6|Q8WUI4-7|Q8WUI4-8 (UniProt Q8WUI4),0.979 ± 0.04,1 ± 0.027,1 ± 0.026,0.98 ± 0.024,0.998 ± 0.067,0.9557 ± 0.0038
UniProt O14646|O14646-2,1.07 ± 0.052,1.15 ± 0.023,1.23 ± 0.077,1.33 ± 0.14,1.41 ± 0.11,1.49 ± 0.15
E7EUU4|E7EX73|E9PGM1|Q04637-8|Q04637-4 (UniProt Q04637),1.06 ± 0.036,1.12 ± 0.039,1.12 ± 0.045,1.14 ± 0.063,1.15 ± 0.039,1.17 ± 0.056
L0R819 (UniProt Q9NWL6),1.04 ± 0.017,1.03 ± 0.074,1.01 ± 0.026,0.996 ± 0.089,0.972 ± 0.055,1 ± 0.044
D6RAJ6|Q9UKT5|Q9UKT5-2 (UniProt Q9UKT5),1.01 ± 0.035,0.996 ± 0.032,0.986 ± 0.024,0.975 ± 0.026,0.983 ± 0.035,0.981 ± 0.045
J3KNV1|O60281 (UniProt O60281),1.02 ± 0.034,1.08 ± 0.024,1.016 ± 0.0028,0.966 ± 0.034,0.968 ± 0.02,0.985 ± 0.041
F6TLX2|Q9HC38-2 (UniProt Q9HC38),1.01 ± 0.02,1.01 ± 0.014,0.981 ± 0.03,0.958 ± 0.035,0.938 ± 0.034,0.95 ± 0.047
H7C5I3|J3KR55|P35236|P35236-2|P35236-3 (UniProt P35236),0.978 ± 0.0098,1.01 ± 0.021,0.994 ± 0.037,0.978 ± 0.011,0.959 ± 0.018,0.982 ± 0.033
LSM1 (UniProt O15116),0.913 ± 0.018,0.961 ± 0.041,0.921 ± 0.0096,0.918 ± 0.023,0.907 ± 0.011,0.897 ± 0.024
C9JYN0|Q16563-2|Q16563 (UniProt Q16563),1.01 ± 0.015,1.06 ± 0.12,1.05 ± 0.042,1.12 ± 0.12,1.12 ± 0.057,1.14 ± 0.17
E7EQT4|Q9UKV3-5|S4R3H4|Q9UKV3-3 (UniProt Q9UKV3),1.05 ± 0.061,1.1 ± 0.021,1.05 ± 0.07,1.03 ± 0.09,0.972 ± 0.04,1.04 ± 0.069
PSMD3 (UniProt O43242),0.909 ± 0.031,0.865 ± 0.055,0.885 ± 0.091,0.906 ± 0.087,0.933 ± 0.11,0.915 ± 0.14
E9PBG7|E9PF82|Q13557|Q13557-10|Q13557-11|Q13557-12|Q13557-3|Q13557-4|Q13557-5|Q13557-6|Q13557-8|Q13557-9 (UniProt Q13557),0.94 ± 0.026,0.989 ± 0.049,0.903 ± 0.017,0.89 ± 0.054,0.878 ± 0.022,0.88 ± 0.027
CCDC85C (UniProt A6NKD9),0.9594 ± 0.0012,1.0044 ± 0.00019,0.953 ± 0.035,0.9849 ± 0.007,0.9793 ± 0.0043,0.9704 ± 0.0054
J3KS94|J3QQK6|P02686|P02686-2 (UniProt P02686),0.968 ± 0.054,0.993 ± 0.035,0.96 ± 0.03,0.928 ± 0.033,0.896 ± 0.013,0.903 ± 0.029
C9JIF9|P13798 (UniProt P13798),0.953 ± 0.027,0.88 ± 0.061,0.915 ± 0.0095,0.903 ± 0.014,0.909 ± 0.022,0.871 ± 0.04
A0A0C4DG78|M0R3C6|Q8TBC5|Q8TBC5-2|Q8TBC5-3|Q8TBC5-4 (UniProt Q8TBC5),1 ± 0.012,1.02 ± 0.03,0.984 ± 0.028,1.016 ± 0.003,1.002 ± 0.0089,1.02 ± 0.011
F5GXC5|H3BUJ1|Q8TB96 (UniProt Q8TB96),1.01 ± 0.017,1.02 ± 0.054,1.01 ± 0.037,1.008 ± 0.0079,1.01 ± 0.024,0.996 ± 0.023
F8VQE1|Q9UHB6|Q9UHB6-2 (UniProt Q9UHB6),1.17 ± 0.073,1.28 ± 0.2,1.33 ± 0.12,1.39 ± 0.18,1.37 ± 0.17,1.58 ± 0.21
A0A0C4DH01|Q9NVU0|Q9NVU0-4|Q9NVU0-5|Q9NVU0-2|Q9NVU0-3 (UniProt Q9NVU0),1 ± 0.058,1.02 ± 0.019,1.06 ± 0.052,1.03 ± 0.063,1.02 ± 0.064,1.07 ± 0.081
I3L448|Q5TC12 (UniProt Q5TC12),1.01 ± 0.033,1.02 ± 0.015,1.01 ± 0.039,0.992 ± 0.029,0.965 ± 0.027,0.977 ± 0.039
K7EMM8|Q49A26|Q49A26-2|Q49A26-3|Q49A26-4 (UniProt Q49A26),1.07 ± 0.062,1.14 ± 0.1,1.16 ± 0.14,1.25 ± 0.17,1.31 ± 0.2,1.47 ± 0.3
F6U236|Q9BY11 (UniProt Q9BY11),0.978 ± 0.036,1.03 ± 0.057,0.968 ± 0.018,1 ± 0.063,0.978 ± 0.069,0.989 ± 0.054
UniProt O43148|O43148-2,0.996 ± 0.013,1.01 ± 0.011,0.992 ± 0.017,0.992 ± 0.027,0.985 ± 0.029,1 ± 0.033
A8MXP9|P43243 (UniProt P43243),1.03 ± 0.033,1.07 ± 0.016,1.05 ± 0.016,1.07 ± 0.042,1.08 ± 0.025,1.1 ± 0.028
H3BPB8|P34949 (UniProt P34949),1.029 ± 0.0072,1.01 ± 0.039,1.02 ± 0.027,0.976 ± 0.029,1.01 ± 0.042,0.988 ± 0.048
B0QXZ5|O96015 (UniProt O96015),1 ± 0.02,1.01 ± 0.047,0.983 ± 0.018,0.998 ± 0.021,0.996 ± 0.019,0.9826 ± 0.0082
A0A0B4J220 (UniProt E9PRG8),1.14 ± 0.051,1.15 ± 0.057,1.2 ± 0.045,1.26 ± 0.1,1.4 ± 0.053,1.39 ± 0.046
A0A0A0MTL5|Q13309|Q13309-2 (UniProt Q13309),0.986 ± 0.041,0.965 ± 0.037,0.976 ± 0.029,0.932 ± 0.053,0.923 ± 0.036,0.91 ± 0.014
UniProt O60508|Q5SRN1,1.03 ± 0.018,1.07 ± 0.029,1.06 ± 0.026,1.09 ± 0.059,1.08 ± 0.044,1.13 ± 0.056
